{"source": "ChEMBL document CHEMBL5606460", "about": "“ASAP - DENV-2 NS2B-NS3 protease fluorescence single point” (2024)", "target": "Genome polyprotein (dengue virus type 2) (UniProt P29990)", "key": {"[1]": {"settings": "Thailand/16681/1984, Concentration 25.0 uM, Number of replicates 1.0"}}, "note": "In all, about 2,000 compounds went through this assay and about 110 (5.5%) showed an effect of 50% or more. The list comes from a sample in which strong results are over-represented; it also holds similar structures and randomly drawn compounds."}
{"smiles": "CCCC[C@H](NC(C)=O)C(=O)N[C@H](C(=O)NCc1ccc(CN)cc1)c1ccccc1", "values": [{"measurement": "inhibition", "setting": "Thailand/16681/1984, Concentration 49.5 uM, Number of replicates 2.0, Standard deviation 1.3580554366166637 %", "result": 0.537, "unit": "%"}, {"measurement": "inhibition", "setting": "Thailand/16681/1984, Concentration 99.01 uM, Number of replicates 2.0, Standard deviation 18.440494023113153 %", "result": 14.1, "unit": "%"}, {"measurement": "inhibition", "setting": "Thailand/16681/1984, Concentration 198.0 uM, Number of replicates 2.0, Standard deviation 14.8908767477505 %", "result": 56, "unit": "%"}]}
{"smiles": "c1cnc(C2CCN(Cc3c[nH]c4ccccc34)CC2)nc1", "values": [{"measurement": "inhibition", "setting": "Thailand/16681/1984, Concentration 49.5 uM, Number of replicates 2.0, Standard deviation 0.0814293971969877 %", "result": -4.94, "unit": "%"}, {"measurement": "inhibition", "setting": "Thailand/16681/1984, Concentration 99.01 uM, Number of replicates 2.0, Standard deviation 1.1974150626674833 %", "result": -3.24, "unit": "%"}, {"measurement": "inhibition", "setting": "Thailand/16681/1984, Concentration 198.0 uM, Number of replicates 2.0, Standard deviation 1.6263665310687148 %", "result": -1.42, "unit": "%"}]}
{"smiles": "COC(=O)c1csc(Cn2ncc(C3CCNCC3)c2C)n1", "values": [{"measurement": "inhibition", "setting": "Thailand/16681/1984, Concentration 49.5 uM, Number of replicates 2.0, Standard deviation 0.7717951129802201 %", "result": -5.62, "unit": "%"}, {"measurement": "inhibition", "setting": "Thailand/16681/1984, Concentration 99.01 uM, Number of replicates 2.0, Standard deviation 0.8815947340216488 %", "result": -4.23, "unit": "%"}, {"measurement": "inhibition", "setting": "Thailand/16681/1984, Concentration 198.0 uM, Number of replicates 2.0, Standard deviation 1.4332580373412276 %", "result": -2.98, "unit": "%"}]}
{"smiles": "O=C(Cc1cnc[nH]1)NC1CCN(C(=O)c2cccc3[nH]ncc23)CC1", "values": [{"measurement": "inhibition", "setting": "Thailand/16681/1984, Concentration 49.5 uM, Number of replicates 2.0, Standard deviation 0.5712330544607026 %", "result": -0.001, "unit": "%"}, {"measurement": "inhibition", "setting": "Thailand/16681/1984, Concentration 99.01 uM, Number of replicates 2.0, Standard deviation 0.88648652906749 %", "result": 0.297, "unit": "%"}, {"measurement": "inhibition", "setting": "Thailand/16681/1984, Concentration 198.0 uM, Number of replicates 2.0, Standard deviation 1.4162803173835237 %", "result": -0.087, "unit": "%"}]}
{"smiles": "O=Cc1ccc(N2CCC(C(=O)Nc3n[nH]c4ccc(Br)cc34)CC2)cc1", "values": [{"measurement": "inhibition", "setting": "[1]", "result": 10.1, "unit": "%"}]}
{"smiles": "CCN(CC)S(=O)(=O)c1ccc(NC(=O)C2CCN(c3ccc(C=O)cc3)CC2)cc1", "values": [{"measurement": "inhibition", "setting": "[1]", "result": 12.2, "unit": "%"}]}
{"smiles": "O=C(Nc1cc2c(cc1C1CC1)CNC2)c1cc(F)cc2[nH]ncc12", "values": [{"measurement": "inhibition", "setting": "Thailand/16681/1984, Concentration 99.5 uM, Number of replicates 2.0, Standard deviation 0.34945873996674337 %", "result": 63.1, "unit": "%"}, {"measurement": "inhibition", "setting": "Thailand/16681/1984, Concentration 295.6 uM, Number of replicates 2.0, Standard deviation 0.6526301250248825 %", "result": 85.2, "unit": "%"}]}
{"smiles": "COc1cc(Cc2c(-c3ccc(F)cc3)noc2C)nc(N2CCNCC2)n1", "values": [{"measurement": "inhibition", "setting": "Thailand/16681/1984, Concentration 49.5 uM, Number of replicates 2.0, Standard deviation 0.4285559202279565 %", "result": -0.048, "unit": "%"}, {"measurement": "inhibition", "setting": "Thailand/16681/1984, Concentration 99.01 uM, Number of replicates 2.0, Standard deviation 0.4007548684992308 %", "result": 1.07, "unit": "%"}, {"measurement": "inhibition", "setting": "Thailand/16681/1984, Concentration 198.0 uM, Number of replicates 2.0, Standard deviation 0.4757654271085549 %", "result": 6.24, "unit": "%"}]}
{"smiles": "O=Cc1ccc(N2CCC(C(=O)NCc3c(F)ccc(F)c3F)CC2)cc1", "values": [{"measurement": "inhibition", "setting": "[1]", "result": 12.3, "unit": "%"}]}
{"smiles": "O=Cc1ccc(N2CCC(C(=O)NCCc3ccc(Cl)c(Cl)c3)CC2)cc1", "values": [{"measurement": "inhibition", "setting": "[1]", "result": 11.5, "unit": "%"}]}
{"smiles": "CCN(CC)C1CCN(C(=O)C2CCN(c3ccc(C=O)cc3)CC2)CC1", "values": [{"measurement": "inhibition", "setting": "[1]", "result": 12.6, "unit": "%"}]}
{"smiles": "C[C@@H](NC(=O)c1cc(Cl)ccc1NS(=O)(=O)c1ccc(Oc2ccccc2Cl)cc1)C1COC1", "values": [{"measurement": "inhibition", "setting": "Thailand/16681/1984, Concentration 49.5 uM, Number of replicates 2.0, Standard deviation 0.4885797549298071 %", "result": 59.2, "unit": "%"}, {"measurement": "inhibition", "setting": "Thailand/16681/1984, Concentration 99.01 uM, Number of replicates 2.0, Standard deviation 0.152624190876378 %", "result": 68.4, "unit": "%"}, {"measurement": "inhibition", "setting": "Thailand/16681/1984, Concentration 198.0 uM, Number of replicates 2.0, Standard deviation 0.02447349481851786 %", "result": 59.2, "unit": "%"}]}
{"smiles": "C[C@@H](NC(=O)c1cc(Cl)ccc1NS(=O)(=O)c1ccc(Oc2ccccc2Cl)cc1)[C@H]1CCCO1", "values": [{"measurement": "inhibition", "setting": "Thailand/16681/1984, Concentration 49.5 uM, Number of replicates 2.0, Standard deviation 0.29635236214386457 %", "result": 82.5, "unit": "%"}, {"measurement": "inhibition", "setting": "Thailand/16681/1984, Concentration 99.01 uM, Number of replicates 2.0, Standard deviation 0.052507555399236044 %", "result": 84.4, "unit": "%"}, {"measurement": "inhibition", "setting": "Thailand/16681/1984, Concentration 198.0 uM, Number of replicates 2.0, Standard deviation 0.13838732262418607 %", "result": 80.7, "unit": "%"}]}
{"smiles": "Cc1cnccc1NC(=O)c1cc(C2CCCC2)n(C)c1C", "values": [{"measurement": "inhibition", "setting": "Thailand/16681/1984, Concentration 49.5 uM, Number of replicates 2.0, Standard deviation 1.895573393565592 %", "result": -3.53, "unit": "%"}, {"measurement": "inhibition", "setting": "Thailand/16681/1984, Concentration 99.01 uM, Number of replicates 2.0, Standard deviation 0.7217418528634704 %", "result": -1.88, "unit": "%"}, {"measurement": "inhibition", "setting": "Thailand/16681/1984, Concentration 198.0 uM, Number of replicates 2.0, Standard deviation 1.3851925911876457 %", "result": 0.718, "unit": "%"}]}
{"smiles": "C[C@@H](CS(C)(=O)=O)NC(=O)c1cc(Cl)ccc1NS(=O)(=O)c1ccc(Oc2ccccc2Cl)cc1", "values": [{"measurement": "inhibition", "setting": "Thailand/16681/1984, Concentration 49.5 uM, Number of replicates 2.0, Standard deviation 0.5989303195749703 %", "result": 51.1, "unit": "%"}, {"measurement": "inhibition", "setting": "Thailand/16681/1984, Concentration 99.01 uM, Number of replicates 2.0, Standard deviation 0.4213875631597994 %", "result": 57, "unit": "%"}, {"measurement": "inhibition", "setting": "Thailand/16681/1984, Concentration 198.0 uM, Number of replicates 2.0, Standard deviation 0.24651523106627876 %", "result": 43, "unit": "%"}]}
{"smiles": "COC[C@@H](C)CNC(=O)c1cc(Cl)ccc1NS(=O)(=O)c1ccc(Oc2ccccc2Cl)cc1", "values": [{"measurement": "inhibition", "setting": "Thailand/16681/1984, Concentration 49.5 uM, Number of replicates 2.0, Standard deviation 0.2816677257730929 %", "result": 82.2, "unit": "%"}, {"measurement": "inhibition", "setting": "Thailand/16681/1984, Concentration 99.01 uM, Number of replicates 2.0, Standard deviation 0.03025941418209339 %", "result": 83.8, "unit": "%"}, {"measurement": "inhibition", "setting": "Thailand/16681/1984, Concentration 198.0 uM, Number of replicates 2.0, Standard deviation 0.3452939569842909 %", "result": 76.9, "unit": "%"}]}
{"smiles": "CC[C@H](C#N)NC(=O)c1cc(Cl)ccc1NS(=O)(=O)c1ccc(Oc2ccccc2Cl)cc1", "values": [{"measurement": "inhibition", "setting": "Thailand/16681/1984, Concentration 49.5 uM, Number of replicates 2.0, Standard deviation 0.706613157296788 %", "result": 44.6, "unit": "%"}, {"measurement": "inhibition", "setting": "Thailand/16681/1984, Concentration 99.01 uM, Number of replicates 2.0, Standard deviation 0.473003628419333 %", "result": 22.1, "unit": "%"}, {"measurement": "inhibition", "setting": "Thailand/16681/1984, Concentration 198.0 uM, Number of replicates 2.0, Standard deviation 1.2548162043536224 %", "result": 2.91, "unit": "%"}]}
{"smiles": "CC(C)CNC(=O)c1cc(Cl)ccc1NS(=O)(=O)c1ccc(Oc2ccccc2Cl)cc1", "values": [{"measurement": "inhibition", "setting": "Thailand/16681/1984, Concentration 49.5 uM, Number of replicates 2.0, Standard deviation 0.23411798845789034 %", "result": 89.6, "unit": "%"}, {"measurement": "inhibition", "setting": "Thailand/16681/1984, Concentration 99.01 uM, Number of replicates 2.0, Standard deviation 0.14645254355523077 %", "result": 88.7, "unit": "%"}, {"measurement": "inhibition", "setting": "Thailand/16681/1984, Concentration 198.0 uM, Number of replicates 2.0, Standard deviation 0.2542297902177128 %", "result": 84.4, "unit": "%"}]}
{"smiles": "CCCCCNC(=O)c1cc(Cl)ccc1NS(=O)(=O)c1ccc(Oc2ccccc2Cl)cc1", "values": [{"measurement": "inhibition", "setting": "Thailand/16681/1984, Concentration 49.5 uM, Number of replicates 2.0, Standard deviation 0.23227296801747743 %", "result": 78.7, "unit": "%"}, {"measurement": "inhibition", "setting": "Thailand/16681/1984, Concentration 99.01 uM, Number of replicates 2.0, Standard deviation 0.006678758202430312 %", "result": 76.9, "unit": "%"}, {"measurement": "inhibition", "setting": "Thailand/16681/1984, Concentration 198.0 uM, Number of replicates 2.0, Standard deviation 0.04271599955318515 %", "result": 65.6, "unit": "%"}]}
{"smiles": "CNC(=O)[C@@H](C)CNS(=O)(=O)c1ccc(Oc2ccccc2Cl)cc1", "values": [{"measurement": "inhibition", "setting": "Thailand/16681/1984, Concentration 49.5 uM, Number of replicates 2.0, Standard deviation 0.8337442367954725 %", "result": -0.747, "unit": "%"}, {"measurement": "inhibition", "setting": "Thailand/16681/1984, Concentration 99.01 uM, Number of replicates 2.0, Standard deviation 0.25212885411314173 %", "result": 0.957, "unit": "%"}, {"measurement": "inhibition", "setting": "Thailand/16681/1984, Concentration 198.0 uM, Number of replicates 2.0, Standard deviation 0.23111814436827896 %", "result": 2.51, "unit": "%"}]}
